Most compounds without a hit are left out; they make up all but 1.4% or so of the library.
OPRM1-OPRD1 ag = OPRM1-OPRD1 heterodimerization agonism; P35372+P41143; activation, % at 9.3 µM; AID 504326; cells, luminescence; 0.3% of 340,000 active; in the data active = activation above about 18%
HTR5A ag ctr = HTR5A agonism, opioid heterodimer counter-screen; P47898; HTR5A agonist assay, luminescence, cell-based; activation, % at 9.3 µM; 0.61% of 340,000 active; AID 504692; in the data active = activation mostly above about 9.5%, no sharp cut-off; inactive = mostly below about 7.6%
HTR5A inv ctr = HTR5A inverse agonism, opioid heterodimer counter-screen. AID 504634. P47898. 0.083% of 340,000 active. HTR5A cell line, luminescence. inhibition, % at 9.3 µM; in the data active = inhibition mostly above about 23%, no sharp cut-off; inactive = mostly below about 18%
MOR-DOR inv ag = mu-delta opioid heterodimer inverse agonism | cell-based MOR-DOR heterodimer luminescence | inhibition, % at 9.3 µM | 0.21% of 340,000 active | AID 504357; in the data active = inhibition above about 22%, passing the limit was not always enough
pCIP destab = lowers stability of the mouse p/CIP coactivator protein. 0.01% of 290,000 active. Q05BA5. F442A p/CIP-EGFP cells, EGFP fluorescence, 16 h. decrease of EGFP signal, % at 10 µM;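 active = EGFP signal decrease of at least 30% at 10 µM or well 3 SD below plate mean, unless failing retest; inactive = the rest, including hits failing retest or dose response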
beta cell repl = inducers of beta-cell replication in MIN6 cells; proliferation, % at 10 µM; 0.29% of 330,000 active; AID 2380; MIN6 cells proliferation, ATPlite luminescence, 48 h; cells starved in 0.2% serum; 100% = growth in 10% serum;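 active = compounds whose signal lies at least 3.5 SD above the mean of all wells on their plate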
OPRM1-D1 inv cf = confirmation of human OPRM1-OPRD1 heterodimerization inverse agonists; shares compounds with MOR-DOR inv ag; cells expressing OPRM1/OPRD1 heterodimer, luminescence; inhibition, % at 9.3 µM; 20% of 580 active; in the data active = inhibition above about 32%
HTR5A inv count = HTR5A inverse agonism, opioid heterodimer counter-screen | shares compounds with MOR-DOR inv ag | HTR5A-expressing cells, luminescence | inhibition, % at 9.3 µM | 580 tested, under 10 active; call rule not given here
A number is an active result; . = inactive; / = no result shown.

SMILES | OPRM1-OPRD1 ag | HTR5A ag ctr | HTR5A inv ctr | MOR-DOR inv ag | pCIP destab | beta cell repl | OPRM1-D1 inv cf | HTR5A inv count
Cc1noc(C)c1NC(=O)Nc1ccc2c(c1)CC(=O)N([C@H](C)CO)C[C@@H](C)[C@H](CN(C)CC1CCCCC1)O2 | . | . | . | . | / | . | / | /
O=C1N(Cc2ccccc2)CC2(Br)COCOC12O (stereo unspecified) | . | . | . | 44.9 | / | / | . | .
O=[N+]([O-])c1ccc(O)c(C=NNc2ccc(S(=O)(=O)O)cc2)c1 | . | . | . | 31.2 | / | / | . | .
Cn1nnc(NC(=S)NC(=O)c2cccc3c(Br)cccc23)n1 | . | . | . | 33.1 | . | . | . | .
CCN(CC(=O)NC1CCS(=O)(=O)C1)C(C)C(=O)Nc1ccc(F)cc1 (stereo unspecified) | . | . | . | . | / | . | / | /
O=C(CC1(O)C(=O)Nc2ccccc21)c1ccccc1O (stereo unspecified) | . | . | . | 50 | . | . | . | .
Cc1ccc(C(=O)OCC(=O)c2ccc(S(=O)(=O)N3CCCCC3)cc2)o1 | . | . | . | 52.5 | / | . | . | .
CC(=O)Nc1ccc(O)c(-c2nc3ccccc3s2)c1 | . | . | . | 26.4 | . | . | . | .
Cc1ccc(S(=O)(=O)N=Nc2c(O)[nH]c3ccccc23)cc1 | . | . | . | 50 | . | . | . | .
CCOC(=O)c1ccc(-n2c(N)c(C(=O)NCc3ccco3)sc2=S)cc1 | . | . | . | 29.6 | . | . | . | .
C/C(=N\NS(=O)(=O)c1ccc(Br)cc1)c1ccc2c(c1)OCO2 | . | . | . | . | . | . | / | /
COc1cc(/C=N/NC(=O)C(NC(=O)c2ccccc2)c2n[nH]c(=O)c3ccccc23)ccc1OCC(N)=O (stereo unspecified) | . | . | . | . | . | . | / | /
COc1cccc(C(=O)OCC(=O)c2ccc(S(=O)(=O)N3CCCCC3)cc2)c1OC | . | . | . | 30.1 | / | . | . | .
COc1ccc(NC(=O)CCCN2C(=O)C(c3ccccc3)Oc3cccnc32)c(OC)c1 (stereo unspecified) | . | . | . | . | . | . | / | /
O=C(CNC(=O)C1CCCCC1)OCC(=O)c1cccc(Cl)c1 | . | . | . | 35.8 | / | . | . | .
CCCN(CCC)C(=O)CSc1nc2n[nH]c(C)c2c(=N)n1-c1ccc(OCC)cc1 | . | . | . | . | . | . | / | /
COc1ccc(NC(=O)COC(=O)CCc2ccc(S(=O)(=O)N3CCOCC3)cc2)c(OC)c1 | . | . | . | . | / | . | / | /
COc1ccc(C(=O)OCC(=O)Nc2c(C)n(C)n(-c3ccccc3)c2=O)cc1OC | . | . | . | . | / | . | / | /
COc1cccc(/C=C/C(=O)OCC(=O)c2ccc(S(=O)(=O)N3CCCCC3)cc2)c1OC | . | . | . | 31.3 | / | . | . | .
CC(=O)Nc1ccc(NC(=O)CCC(=O)OCC(=O)c2cccc([N+](=O)[O-])c2)cc1 | . | . | . | 71.2 | . | . | . | .
Oc1[nH]c2ccccc2c1N=Nc1ccccc1 | . | . | . | . | . | . | / | /
COc1ccc(C(=O)Cc2nnc(C)s2)c(OC)c1 | . | . | . | 77.6 | . | . | 37.0 | .
NC(=O)C1(Nc2ccc(-c3ccc(Br)cc3)cc2)CCCC1 | . | . | . | . | / | / | / | /
CCCn1c(N)c(N(CCOC)C(=O)CSc2c(Cl)cccc2Cl)c(=O)[nH]c1=O | . | . | . | . | / | . | / | /
COc1ccccc1C(=O)OCC(=O)c1cccc([N+](=O)[O-])c1 | . | . | . | . | . | . | / | /
SMILES | OPRM1-OPRD1 ag | HTR5A ag ctr | HTR5A inv ctr | MOR-DOR inv ag | pCIP destab | beta cell repl | OPRM1-D1 inv cf | HTR5A inv count
CCC(C)c1ccccc1N1CC(C(=O)Nc2ccc(C)c(S(=O)(=O)N3CCOCC3)c2)CC1=O (stereo unspecified) | . | . | . | . | / | . | / | /
CN1C(=O)/C(=C/c2ccc(O)c([N+](=O)[O-])c2)N(C)C1=S | . | . | . | 33 | . | . | . | .
COc1ccc2nnc(-c3ccccc3)n2n1 | . | . | . | . | . | . | / | /
CC(C)(C)c1nnc(NC(=O)Nc2ccc(Cl)cc2)s1 | . | . | . | . | . | . | / | /
CN1CCN(Cc2nc3ccccc3c(=O)n2Cc2nc(-c3cccc([N+](=O)[O-])c3)cs2)CC1 | / | / | / | / | . | . | / | /
CCN(C(=O)COC(=O)CCOc1ccc(C(C)(C)C)cc1)c1c(N)n(Cc2ccccc2)c(=O)[nH]c1=O | . | . | . | . | / | / | / | /
COc1cc(-c2nn3c(C4CCCCC4)nnc3s2)cc(OC)c1OC | . | . | . | . | . | . | / | /
COc1ccc(N=C2C(=O)Nc3c(C)cccc32)cc1 | . | . | . | 61.6 | . | . | 51.2 | .
COc1cc(C(=O)NCC(c2ccco2)N2CCCC2)ccc1OCc1ccc(Cl)cc1Cl (stereo unspecified) | . | . | . | . | / | / | / | /
CCC(=O)Oc1ccc(C(=O)Nc2ccccc2C(=O)NCC(C)C)cc1 | . | . | . | . | . | . | / | /
CCCC(OC(=O)CN1C(=O)COc2ccccc21)C(=O)NC1CCCC1 (stereo unspecified) | . | . | . | . | . | . | / | /
O=C(CCC(=O)OCC(=O)c1cccc([N+](=O)[O-])c1)NC1CCCCC1 | . | . | . | 61.7 | . | . | . | .
CCC(=O)Oc1ccc(C(=O)Nc2cccc(C(=O)NCC(C)C)c2)cc1 | . | . | . | 32 | . | . | . | .
O=S1(=O)N=C(N=Nc2c(O)[nH]c3ccccc23)c2ccccc21 | . | . | . | 24.6 | . | . | . | .
COc1ccccc1N1CCN(S(=O)(=O)c2ccc3c4c(cccc24)C(=O)N3C)CC1 | / | / | / | / | . | / | / | /
Cc1cc(C(=O)OCC(=O)c2cccc([N+](=O)[O-])c2)c2ccccc2n1 | . | . | . | 60 | . | . | 38 | .
Cc1cccc2c1NC(=O)C2=Nc1ccc(Cl)cc1 | . | . | . | 55.1 | . | . | 44.5 | .
ON(CCc1ccncc1)Cc1ccccc1 | . | . | . | 44 | / | / | . | .
CC1(C)C(c2ccccc2)=NC(c2ccc(F)cc2)N1O (stereo unspecified) | . | . | . | 29.4 | . | . | . | .
O=C(Nc1ccc(Cl)cc1)C(Cl)C(=O)c1ccccc1 (stereo unspecified) | . | . | . | 36.5 | . | . | . | .
O=C(COC(=O)c1cc2ccccc2oc1=O)c1cccc([N+](=O)[O-])c1 | . | . | . | 47 | . | . | 46 | .
COc1ccccc1NC(=O)CN1CCN(c2ccccc2F)CC1 | . | . | . | . | . | . | / | /
O=C(NC(=S)Nc1ccccc1O)c1cccnc1 | . | . | . | 34.8 | . | . | . | .
CC(C)CNc1nc(N)c([N+](=O)[O-])c(NC2CCCCC2)n1 | . | . | . | . | . | . | / | /
Cc1ccc(NCN2C(=O)C(=O)c3ccccc32)nc1 | . | . | . | 70.0 | . | . | 59.0 | .
COCCNC(=O)C(c1ccc(F)cc1)N(Cc1ccccc1)C(=O)CCC(=O)Nc1ccccn1 (stereo unspecified) | . | . | . | . | . | . | / | /

Assay outcomes deposited in PubChem by several laboratories.
